From PubChem BioAssay AID652180 (National Center for Advancing Translational Sciences (NCATS), 2013)
Results filed as inconclusive are left out. Activity calls are given as the source filed them. The call rests on the fitted dose curve; in most records, active means well fitted inhibition curve with a large enough effect; inconclusive means small, poorly fitted or top-dose-only effect; inactive means no such curve, though single readings can be large or run the other way.

Assay: qHTS Assay for Lipid Storage Modulators: 3T3L1 Assay against Probe and Analogs
Conditions: 3T3-L1 lipid droplets, BODIPY imaging, oleic acid, 18-24 h; series mostly up to 46.1 µM; activity change, negative = decreased lipid storage: at the top concentration
Excerpt: Storing lipids as a reservoir for energy or the anabolism of elementary metabolites is a common feature of probably all cells and is conserved from bacteria to humans. The universal cellular lipid storage organelle is the so-called lipid storage droplet (LD). Although ubiquitous, LDs share a simple structure composed of a hydrophobic core that harbors the storage lipids, which is shielded by a droplet-specific phospholipid monolayer to which proteins are attached. The current model of LD biogenesis involves an incorporation of the lipid core into the membrane leaflets of the endoplasmic reticulum (ER) followed by a subsequent budding-like maturation of a LD, which ultimately pinches off. Once released, LD volume can increase by localized lipogenesis or fusion of existing droplets. Storage lipids are re-mobilized enzymatically by lipase activity. Lipase regulation in the adipocyte is heavily studied and involves multiple components including catecholamine signaling, the LD-associated proteins Perilipin and comparative gene identification-58 (CGI-58) and at least two lipases named hormone sensitive lipase (HSL) and adipocyte triglyceride lipase (ATGL). LD regulation outside of the adipocyte is poorly understood and only few components are known. However, there is an urgent need to learn more about ectopic fat depots as mislocalized storage of lipids, for example in the liver or muscle, is an eminent health problem associated with insulin resistance or the metabolic syndrome. We developed a laser-scanning cytometer assay to enable 1,536-well screening and combined the results of the small molecules screen with an RNAi database based on lipid storage. In this assay we tested analogs of the probe against a mammalian cell line (3T3L1), to see if these small molecules could disrupt lipid storage. NIH Molecular Libraries Probe Production Centers Network [MLPCN] NIH Chemical Genomics Center [NCGC] MLPCN Grant: MH085686 Assay Submitter (PI): Mathias Beller, Max-Planck-Institut fur Biophysikalische Chemie
3T3L1 cells were obtained from ATCC (CL-173). 4 uL of cells at 1.25 X 105 cell/mL were dispensed into 1536 well Poly-D-Lysine coated black with clear bottom imaging plates (Corning, #7356) to obtain 500 cells/well, and cultured at 37 °C, 95% humidity, and 5% CO2 overnight. The culture medium used was OPTI-MEM containing 5% fetal bovine serum (FBS). Triacsin C (Sigma-Aldrich T-4540), an inhibitor of long-chain fatty acyl CoA synthetase that blocks synthesis of triglycerides, was used as a positive control for lipid under-storage. A total of 23 nL of compounds dissolved in DMSO at different concentrations were transferred to the assay plates using a Kalypsys 1536-pin tool, the final DMSO concentration was 0.46%. One microliter of oleic acid at 400 uM (Calbiochem, #4954) was added to induce lipid droplet formation in the cells, and the plates were lidded. After 18-24 hours of incubation at 37 °C, 95% humidity, and 5% CO2, cells were fixed (8 % paraformaldehyde in PBS, 30 min, room temperature), washed three times with PBS, then stained for lipid droplet and nucleus using 4uL of PBS solution containing BODIPY lipid dye 493/503 (1:2000 dilution, Life Technologies, #3922) and Hoechst 33342 (1:1000, Life Technologies, #H3570) with Washer dispenser EL406(Biotek). Images were acquired using InCell 2000 (GE). Number of cells, number of lipids and sizes of lipids were analysis using GE Investigator software.

Structure (SMILES)	activity change, negative = decreased lipid storage	Potency
O=C(NC1CCCc2c1cnn2-c1ccc(F)cc1F)c1cnon1 (stereo not given)	-9.25% (inactive)	
CCOC(=O)C1CCN(C(=O)C(C)(C)NC(=O)Nc2ccc(CN3CCOCC3)cc2)CC1	16.8% (inactive)	
O=C(NC1CCCc2c1cnn2-c1ccc(F)cc1F)c1ccc(C(=O)c2ccccc2)cc1 (stereo not given)	36.4% (inactive)	
CC(C)(C)OC(=O)NCCOCCOCCOc1ccc(-n2ncc3c2CCCC3NC(=O)c2ccccn2)cc1 (stereo not given)	44.9% (inactive)	
CCOc1ccc(CCNC(=O)c2cnon2)cc1OCC	-17.2% (inactive)	
O=C(Nc1cccc2c1cnn2-c1ccc(F)cc1)c1ccccn1	11.2% (inactive)	
CCOC(=O)C1CCN(C(=O)C2(NC(=O)Nc3ccccc3Cl)CC2)CC1	-13.9% (inactive)	
CCOC(=O)C1CCN(C(=O)C(C)(C)NC(=O)Nc2ccc(N)cc2)CC1	17.4% (inactive)	
O=C(NC1CCCc2c1cnn2-c1ccc(F)cc1F)c1ccsc1 (stereo not given)	55.2% (inactive)	
CCOc1ccc(CCNC(=O)c2ccc3[nH]ccc3c2)cc1OCC	8.17% [at 38.8 µM] (inactive)	
O=C(N[C@H]1CCCc2c1cnn2-c1ccc(F)cc1F)c1ccccn1	98.8% (inactive)	
CCOc1cc(F)c(CCNC(=O)c2cc3sccc3n2Cc2ccccc2)cc1OCC		14.8 nM (active)
O=C(NC1CCCc2c1cnn2-c1ccc(F)cc1F)c1ccccn1 (stereo not given)		inactive
O=C(NC1CCCc2c1cnn2-c1ccc(F)cc1F)c1cnccn1 (stereo not given)	81.4% (inactive)	
O=C(NC1CCCc2c1cnn2-c1ccc(F)cc1F)C1CCCCC1 (stereo not given)	103% (inactive)	
CCOc1cc(CCNC(=O)c2cc3sccc3n2Cc2ccccc2)cc(F)c1OCC		52.6 nM (active)
O=C(NC1CCCc2c1cnn2-c1ccc(F)cc1F)c1ccccc1 (stereo not given)		inactive
O=C(NC1CCCc2c1cnn2-c1ccc(F)cc1F)c1cccc(=O)[nH]1 (stereo not given)	27.2% (inactive)	
CCOc1ccc(CCNC(=O)c2cc3sccc3[nH]2)cc1OCC		4690 nM (active)
CCOc1ccc(CCNC(=O)c2ccccn2)cc1OCC	-36% (inactive)	

Structure (SMILES)	activity change, negative = decreased lipid storage	Potency
Cc1cc(SCc2sc(-c3ccc(C(F)(F)F)cc3)nc2C)ccc1OCC(=O)O	28% (inactive)	
O=C(c1cc2sccc2n1Cc1ccccc1)N(CCc1ccc(O)c(O)c1)Cc1ccccc1	36.2% (inactive)	
O=C(NC1CCCc2c1cnn2-c1ccc(F)cc1F)c1ccc(C2(C(F)(F)F)N=N2)cc1 (stereo not given)	78.7% (inactive)	
O=C(NCCc1ccc(O)c(O)c1)c1cc2sccc2n1Cc1ccccc1	7.56% (inactive)	
CN(C)Cc1ccc(-c2nc3cccc4c3n2CCNC4=O)cc1	-43.8% (inactive)	
CCOc1ccc(CCNC(=O)c2cc3sccc3n2CCN2CCN(C)CC2)cc1OCC		1320 nM (active)
CCOc1ccc(CCNC(=O)c2cc3sccc3n2C)cc1OCC	-54.4% (inactive)	
CCOC(=O)C1CCN(C(=O)C(C)(C)NC(=O)Nc2ccc(F)c(F)c2)CC1	-37.2% (inactive)	
CCOc1ccc(CCNC(=O)c2cc3sccc3n2Cc2ccccc2)c(F)c1OCC		526 nM (active)
CC(C)(C)OC(=O)NCCOCCOCCOCCn1ncc2c1CCCC2NC(=O)c1ccccn1 (stereo not given)	-33.2% (inactive)	
COc1nc(-c2ccc3c(c2)OCO3)n(-c2ccc(NC(=O)CSc3ccccc3)cc2)n1	6.57% (inactive)	
Cc1cn(-c2cc(NC(=O)c3ccc(C)c(Nc4nccc(-c5cccnc5)n4)c3)cc(C(F)(F)F)c2)cn1	-41.8% (inactive)	
Cc1cc2c(cc1C1(c3ccc(C(=O)O)cc3)CC1)C(C)(C)CCC2(C)C	111% (inactive)	
CCOc1ccc(CCNC(=O)c2cc3sccc3n2CC=C(C)C)cc1OCC		833 nM (active)
CCn1c(C(=O)NCCc2ccc(OC)c(OC)c2)cc2sccc21	-29.2% (inactive)	
CCOc1ccc(CCNC(=O)c2cc3ccccc3n2Cc2ccc(Cl)c(F)c2)cc1OCC		18.7 nM (active)
CCOc1ccc(CCNC(C)=O)cc1OCC	-8.63% (inactive)	
CCOc1ccc(CCNC(=O)c2ccc(N3N=C(C)CC3=O)cc2)cc1OCC	-22.6% (inactive)	
Cc1ccc(NC(=O)c2ccc(CN3CCN(C)CC3)cc2)cc1Nc1nc(-c2cccnc2)cs1	55.2% (inactive)	
COc1cc(C)c(Sc2cnc(NC(=O)c3ccc(CNC(C)C(C)(C)C)cc3)s2)cc1C(=O)N1CCN(C(C)=O)CC1 (stereo not given)		3320 nM (active)
